Sampled rows, rich in hits. Any-hit rate of the full collection: about 1.5%.
NadD inh – inhibitors of S. aureus NadD, primary screen, biochemical, colorimetric, uHTS; Nicotinate-nucleotide adenylyltransferase NadD (Staphylococcus aureus N315); 360,000 tested, 0.78% active; inhibition, % at 20 µM; purified NadD enzyme, colorimetric absorbance read-out; in the data active = inhibition above about 26%
GC-A act – GC-A stimulated cGMP production enhancers – HEK293 GC-A cells, cGMP TR-FRET, EC30 ANP, primary screen; activation, % at 10 µM; 370,000 tested, 0.14% active; 0% at EC30 ANP, 100% saturating ANP; AID 1671463, 2021; Atrial natriuretic peptide receptor 1 (Homo sapiens), P16066; in the data active = activation above about 40%
Neddylation inh – inhibitors of cullin neddylation, primary screen, biochemical, TR-FRET, uHTS, NAE and Ubc12. NEDD8-conjugating enzyme Ubc12 (Homo sapiens) + NEDD8-activating enzyme E1 regulatory …. inhibition, % at 25 µM. 360,000 tested, 0.58% active. AID 651699, 2012; in the data active = inhibition above about 36%
Target sequence (P61081 whole entry, looked up): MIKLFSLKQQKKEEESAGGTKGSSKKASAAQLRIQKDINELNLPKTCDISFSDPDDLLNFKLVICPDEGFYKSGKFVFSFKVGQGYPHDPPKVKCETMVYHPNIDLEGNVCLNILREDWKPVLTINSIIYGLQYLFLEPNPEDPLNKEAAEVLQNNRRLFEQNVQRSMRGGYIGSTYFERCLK
Target sequence (Q13564 whole entry, looked up): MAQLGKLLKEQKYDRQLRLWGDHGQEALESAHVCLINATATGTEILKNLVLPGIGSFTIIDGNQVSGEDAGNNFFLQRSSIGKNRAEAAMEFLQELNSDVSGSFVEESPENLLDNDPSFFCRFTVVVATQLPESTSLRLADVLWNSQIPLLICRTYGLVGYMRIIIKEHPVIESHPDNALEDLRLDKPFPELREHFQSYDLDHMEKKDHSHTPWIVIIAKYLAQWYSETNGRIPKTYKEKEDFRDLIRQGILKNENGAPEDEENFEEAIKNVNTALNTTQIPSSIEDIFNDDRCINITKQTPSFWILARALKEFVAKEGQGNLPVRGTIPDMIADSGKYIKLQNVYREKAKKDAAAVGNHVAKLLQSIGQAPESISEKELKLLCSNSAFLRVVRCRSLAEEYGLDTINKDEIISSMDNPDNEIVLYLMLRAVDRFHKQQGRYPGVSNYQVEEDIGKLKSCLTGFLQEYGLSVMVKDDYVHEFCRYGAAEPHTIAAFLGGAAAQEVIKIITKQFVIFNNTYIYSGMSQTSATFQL
GC-B act – human GC-B receptor activators, primary screen, HEK293 GC-B cells, cGMP TR-FRET, EC30 CNP; Atrial natriuretic peptide receptor 2 (Homo sapiens), P20594; 0% at EC30 CNP, 100% saturating CNP; activation, % at 10 µM; 370,000 tested, 0.11% active; AID 1920062, 2024;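 active = activation at 10 µM reaching about 35% in either raw or pattern-adjusted values, limit read from the data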
* = called active by the depositor.

For Cc1ccc(-c2cc(C(=O)OCC(=O)NC3CC3)c3ccccc3n2)cc1 the results were NadD inh -4.2, GC-A act -0.9, Neddylation inh 47.0* and GC-B act -0.8.
Oc1cc(CNC2CCCCC2)c(O)cc1CNC1CCCCC1 was read as NadD inh 30.8*, GC-A act -2.8, Neddylation inh -4.8 and GC-B act -1.6.
Screening CCOC(=O)CSc1cc(-c2ccccc2)nc2ncnn12 returned NadD inh 2.1, GC-A act 35.8, Neddylation inh -23.4 and GC-B act 41.8*.
Screening Cc1ccccc1CS(=O)(=O)Cc1ccc(C(=O)Nc2ccc(F)cc2)o1 returned GC-A act -1.8 and GC-B act 5.4.
`COc1ccc(N2CCCN(CC(=O)Nc3ccc(Cl)cc3)CC2)cc1` gave GC-A act 1.7 and GC-B act -4.8.
Screening O=C(COC(=O)c1ccc2c(c1)C(=O)N(c1cccc3ncccc13)C2=O)c1ccc(Cl)cc1 returned NadD inh 8.8, GC-A act -0.3, Neddylation inh -1.0 and GC-B act 0.6.
`O=S1(=O)c2ccc(N3CCN(Cc4ccccc4F)CC3)cc2Oc2ccccc2CN1Cc1cn(Cc2ccc(C(F)(F)F)cc2)nn1` gave GC-A act 1.1 and GC-B act 6.3.
For Cc1ccc(Nc2nc(C)nc3c2oc2ccccc23)cc1 the results were NadD inh -4.5, GC-A act 10.6, Neddylation inh 37.0* and GC-B act -7.1.
`Cc1cc(=O)oc2cc(NC(=S)NCc3ccccn3)ccc12` gave NadD inh 1.6, GC-A act -3.3, Neddylation inh -56.8 and GC-B act -3.1.
For CCc1nnc(NC(=O)c2ccc(-c3ccccc3Cl)o2)s1 the results were NadD inh 6.2, GC-A act 4.4, Neddylation inh 45.3* and GC-B act -4.5.
Screening COC(=O)c1nnn(-c2nonc2N)c1CN1CCc2ccccc21 returned NadD inh 0.8, GC-A act 2.5, Neddylation inh -4.0 and GC-B act 3.8.
`N#Cc1c(Sc2ncc(C(F)(F)F)cc2Cl)nsc1C/C=N\OCc1ccccc1Br` gave NadD inh 46.2*, GC-A act 2.0, Neddylation inh -7.0 and GC-B act -3.8.
O=C(OCc1cn(Cc2ccc(C(F)(F)F)cc2)nn1)N1CCCC1 was read as GC-A act 4.9 and GC-B act 5.7.
Screening Cn1c(=O)[nH]c(=O)c2c1nc(N1CCCCC1)n2C/C=N/NC(=O)c1cc(Br)ccc1O returned NadD inh 13.3, GC-A act -1.2, Neddylation inh 45.7* and GC-B act -1.2.
For COc1ccc(CCn2c(C)cc(C(=O)COC(=O)c3ccc(NC(=O)CC#N)cc3)c2C)cc1 the results were NadD inh 40.2* and Neddylation inh -8.2.
For CCOC(=O)C(=CNc1ccc(C(F)(F)F)cc1)C(=O)OCC the results were NadD inh -3.3, GC-A act 2.6, Neddylation inh 4.5 and GC-B act -0.6.
Screening C=CCn1c(SCC(=O)Nc2ccccc2CC)nnc1-c1ccncc1 returned NadD inh -10.7, GC-A act 2.5, Neddylation inh -3.5 and GC-B act -1.2.
Cc1ccc(Cn2cc(CN3[C@H](CC(C)C)COc4cc(Br)ccc4S3(=O)=O)nn2)cc1 was read as GC-A act 5.2 and GC-B act -0.2.
CCn1c(COc2ccccc2)nnc1SCC(=O)Nc1ccc(Oc2ccccc2)cc1 was read as GC-A act 0.0 and GC-B act -2.9.
Screening O=C(N/N=C/c1cc([N+](=O)[O-])ccc1O)c1cc(-c2ccccc2)nc2ccccc12 returned NadD inh 31.1*, GC-A act -4.2, Neddylation inh -5.6 and GC-B act -6.8.
Screening COCCCNC(=O)C[C@H]1C[C@@]2(C(=O)OC)C(=C[C@H](C3CCCC3)O[C@@H]2C)N(Cc2ccccc2)C1=O returned GC-A act -5.4 and GC-B act -5.8.
For COc1cc(/C=C2\SC(=Nc3ccc(Cl)c(C(=O)O)c3)NC2=O)c(Br)c(Br)c1O the results were NadD inh 69.6*, GC-A act -0.9, Neddylation inh -226.8 and GC-B act -5.9.
